Counter-ions that a name gives are not always drawn.
Columns and labels:
Conditions in all cases: 20 µM
[1] = system: Salmonella enterica typhimurium; experiment: growth AUC normalised to DMSO control (fraction of control); higher = less growth inhibition, active = hit call of the paper
In short: (§1)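 Hemin and NAD were added to the medium for Haemophilus parainfluenzae. All pathogens, after two anaerobic passages, were inoculated at a starting OD578 of 0.01 into pre-reduced mGAM plates with 20 μM compound and 1% DMSO under breathable seals, and OD578 was read hourly for 24 h in three biological replicates. AUC of each growth curve was obtained with the trapezoidal rule up to the exponential-to-stationary transition and normalised to DMSO controls from the same plate.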

Shigella flexneri = experiment: as above
In short: as §1

Vibrio cholerae = experiment: as above
In short: as §1

[2] = system: Yersinia pseudotuberculosis; experiment: as above
In short: as §1

P. vulgatus RND KO = experiment: growth AUC normalised to DMSO control (median) (fraction of control); higher = less growth inhibition, active = hit call of the paper
In short: (§2)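 Anaerobic growth was tracked hourly at OD578 for 24 h in 96-well plates of mGAM seeded at OD578 0.01 with each approved-drug library compound at 20 μM and 1% DMSO. Strains had first been passaged twice overnight without oxygen. Three biological replicates were run. The reported median is the area under the curve, calculated by the trapezoidal rule on curves truncated at entry into stationary phase and normalised to vehicle wells on the same plate.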

P. vulgatus WT = experiment: as above
In short: as §2

[3] = system: S. enterica typhimurium WT; experiment: as above
In short: as §2

[4] = system: S. enterica typhimurium tolC KO; experiment: as above
In short: as §2

Measured: growth AUC normalised to DMSO control
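For growth AUC normalised to DMSO control (median) in this document: active when median AUC fell below 0.1.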

CC(=O)O[C@]1(C(C)=O)CC[C@H]2[C@@H]3C=C(C)C4=CC(=O)CC[C@@H]4[C@H]3CC[C@@]21C [Nomegestrol acetate]
inactive: [1] 0.991 | Shigella flexneri 1.03 | Vibrio cholerae 1.06 | [2] 1.01 | P. vulgatus RND KO 0.963 | P. vulgatus WT 1 | [3] 1.03 | [4] 0.94

CCN(CC)C(=O)c1ccc(O)c(OC)c1 [Ethamivan]
inactive: [1] 0.981 | Shigella flexneri 1.03 | Vibrio cholerae 1.03 | [2] 1 | P. vulgatus RND KO 1.04 | P. vulgatus WT 1.06 | [3] 1.01 | [4] 1.01

CC(C)(C)c1ccc(C(O)CCCN2CCC(C(O)(c3ccccc3)c3ccccc3)CC2)cc1 (stereo not drawn) [Terfenadine]
inactive: [1] 1.01 | Shigella flexneri 0.999 | Vibrio cholerae 0.982 | [2] 1.03 | P. vulgatus RND KO 0.907 | P. vulgatus WT 0.892 | [3] 1.01 | [4] 0.88

C=CCOc1ccccc1OCC(O)CNC(C)C (stereo not drawn) [Oxprenolol hydrochloride]
inactive: [1] 0.993 | Shigella flexneri 1.02 | Vibrio cholerae 1.03 | [2] 1 | P. vulgatus RND KO 0.998 | P. vulgatus WT 1 | [3] 0.997 | [4] 0.994

CN1CCN2c3ccccc3Cc3ccccc3C2C1 (stereo not drawn) [Mianserine hydrochloride]
active: Vibrio cholerae 0.868
inactive: [1] 0.986 | Shigella flexneri 0.986 | [2] 0.956 | P. vulgatus RND KO 1.03 | P. vulgatus WT 1.03 | [3] 0.994 | [4] 1

O=C1c2ccccc2C(=O)C1c1ccccc1 [Phenindione]
inactive: [1] 0.982 | Shigella flexneri 0.956 | Vibrio cholerae 0.983 | [2] 0.983 | P. vulgatus RND KO 0.997 | P. vulgatus WT 0.989 | [3] 0.998 | [4] 0.977

CC(C)(C#N)c1cc(Cn2cncn2)cc(C(C)(C)C#N)c1 [Anastrozole]
inactive: [1] 1.02 | Shigella flexneri 1.07 | Vibrio cholerae 1.04 | [2] 0.696 | P. vulgatus RND KO 1.09 | P. vulgatus WT 1.06 | [3] 0.991 | [4] 0.996

COC(=O)CCc1ccc(OCC(O)CNC(C)C)cc1 (stereo not drawn) [Esmolol hydrochloride]
inactive: [1] 1.01 | Shigella flexneri 1.06 | Vibrio cholerae 1.06 | [2] 1 | P. vulgatus RND KO 1.05 | P. vulgatus WT 1.09 | [3] 1 | [4] 1.01

Cc1cc(NS(=O)(=O)c2ccc(N)cc2)no1 [Sulfamethoxazole]
inactive: [1] 0.983 | Shigella flexneri 0.984 | Vibrio cholerae 0.993 | [2] 0.991 | P. vulgatus RND KO 0.951 | P. vulgatus WT 0.979 | [3] 0.967 | [4] 0.959

COc1cc(NC(C)CCCN)c2ncccc2c1 (stereo not drawn) [Primaquine diphosphate]
inactive: [1] 0.998 | Shigella flexneri 1.01 | Vibrio cholerae 1.01 | [2] 1.02 | P. vulgatus RND KO 1.01 | P. vulgatus WT 1.02 | [3] 1.01 | [4] 0.998

Nc1ccc(S(=O)(=O)Nc2ncccn2)cc1 [Sulfadiazine]
inactive: [1] 0.989 | Shigella flexneri 0.974 | Vibrio cholerae 1 | [2] 0.987 | P. vulgatus RND KO 0.996 | P. vulgatus WT 0.995 | [3] 0.986 | [4] 1

NCC[C@H](O)C(=O)N[C@@H]1C[C@H](N)[C@@H](O[C@H]2O[C@H](CN)[C@@H](O)[C@H](O)[C@H]2O)[C@H](O)[C@H]1O[C@H]1O[C@H](CO)[C@@H](O)[C@H](N)[C@H]1O [Amikacin hydrate]
inactive: Shigella flexneri 0.985 | Vibrio cholerae 1.01 | P. vulgatus RND KO 1.02 | P. vulgatus WT 1.04 | [3] 1 | [4] 0.995
active: [1] 0.922 | [2] 0.122

CC[N+](CC)(CC)CCOc1cccc(OCC[N+](CC)(CC)CC)c1OCC[N+](CC)(CC)CC [Gallamine triethiodide]
inactive: [1] 1 | Shigella flexneri 1.02 | Vibrio cholerae 1.01 | [2] 1.02 | P. vulgatus RND KO 1.02 | P. vulgatus WT 1.02 | [3] 1.01 | [4] 1.01

CCN(CC)CCCC(C)Nc1ccnc2cc(Cl)ccc12 (stereo not drawn) [Chloroquine diphosphate]
inactive: [1] 0.997 | Shigella flexneri 0.982 | Vibrio cholerae 1.01 | [2] 1.01 | P. vulgatus RND KO 1.02 | P. vulgatus WT 1.02 | [3] 1 | [4] 1

CN(C)[C@@H]1C(=O)C(C(=O)NCNCCCC[C@H](N)C(=O)O)=C(O)[C@@]2(O)C(=O)C3=C(O)c4c(O)cccc4[C@@](C)(O)[C@H]3C[C@@H]12 [Lymecycline]
inactive: Shigella flexneri 0.947 | [2] 1.01 | P. vulgatus RND KO 0.779 | P. vulgatus WT 0.835 | [3] 0.94 | [4] 0.94
active: [1] 0.903 | Vibrio cholerae 0.448

CN(C)CCN(Cc1ccccc1)c1ccccn1 [Tripelennamine hydrochloride]
inactive: [1] 1 | Shigella flexneri 0.993 | Vibrio cholerae 1.01 | [2] 0.973 | P. vulgatus RND KO 0.982 | P. vulgatus WT 0.985 | [3] 0.965 | [4] 1

Source: the supplement of paper PMC12350171
